CCT modulator: modulators of cytosolic chaperonin (CCT/TRiC) activity | purified chaperonin ATPase assay, HTRF ADP detection, 30 min | activity change, % (concentration not given with the values), hits read low | 360,000 compounds, 0.3% hits | AID 651819; in the data active means activity change below about -30%
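We incubate TRiC, 40 or 20 nM final, with library compounds at 76 uM and 10 uM ATP for 30 min at 37 °C. ADP formed is detected with Transcreener HTRF reagents after 30 min at room temperature.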
VDR inh: vitamin D3 receptor (human) inhibition | VDR-SRC2-3 peptide fluorescence polarization, 2 h | 400,000 compounds, 0.93% hits | Potency, µM, inactives show max response, negative = inhibition, hits mostly inhibitors | P11473 | AID 504847; further: potency means the concentration at half of the fitted maximal effect
Target sequence (P11473 whole entry, looked up): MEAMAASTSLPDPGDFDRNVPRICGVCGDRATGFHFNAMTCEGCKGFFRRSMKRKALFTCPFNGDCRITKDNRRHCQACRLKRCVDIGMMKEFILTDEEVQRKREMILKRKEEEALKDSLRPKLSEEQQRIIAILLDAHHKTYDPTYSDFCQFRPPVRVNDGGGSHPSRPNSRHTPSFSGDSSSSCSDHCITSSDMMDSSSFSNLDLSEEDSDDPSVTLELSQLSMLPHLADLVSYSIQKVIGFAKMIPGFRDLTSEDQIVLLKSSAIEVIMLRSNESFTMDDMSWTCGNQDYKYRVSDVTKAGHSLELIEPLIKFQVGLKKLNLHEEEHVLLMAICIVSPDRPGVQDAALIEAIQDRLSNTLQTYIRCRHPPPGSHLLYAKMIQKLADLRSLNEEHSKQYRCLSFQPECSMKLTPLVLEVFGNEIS
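Compounds are added to VDR with labelled SRC2-3 coactivator peptide and held 2 h at room temperature. Inhibition of the VDR–peptide interaction is then read as a change in fluorescence polarization.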
G9a inh: G9a (human) methyltransferase inhibition; Q96KQ7; G9a H3K9 monomethylation, AlphaScreen, 2 h; Potency, µM (titrated, usually from 102 µM), for the others: at the top dose activity, negative = inhibition, usual class: inhibitors; 350,000 compounds, 8.8% hits; further: potency means the concentration at half of the fitted maximal effect; nearly all actives have a fitted effect of over 75% in size
Target sequence (Q96KQ7 913-1193 limits assumed): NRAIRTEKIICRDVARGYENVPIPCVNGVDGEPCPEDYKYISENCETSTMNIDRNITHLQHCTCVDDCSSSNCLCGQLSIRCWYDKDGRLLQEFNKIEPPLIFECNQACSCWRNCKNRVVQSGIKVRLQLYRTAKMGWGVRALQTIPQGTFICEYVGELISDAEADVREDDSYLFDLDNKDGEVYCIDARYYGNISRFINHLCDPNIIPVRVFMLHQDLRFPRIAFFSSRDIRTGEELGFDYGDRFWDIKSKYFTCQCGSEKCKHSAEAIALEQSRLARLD
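Compounds were preincubated with 20 nM G9a for 15 min, after which biotinylated H3K9 peptide (500 nM) and SAM (20 uM) started a 2 h room-temperature reaction. Monomethylated product was quantified by antibody-based AlphaScreen chemiluminescence.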
Sfp PPTase inh: Sfp phosphopantetheinyl transferase inhibition | Q9F4F7 | Biochemical Sfp PPTase activity, qHTS | Potency, µM, for inactives: largest response in the series, negative = inhibition, actives largely listed as inhibitors | 310,000 compounds, 3.5% hits;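 further: the enzyme is Sfp with the accession as filed and its product quenches rhodamine fluorescence; potency means the concentration at half of the fitted maximal effect; 0% = enzyme reaction without inhibitor and -100% = no enzyme wells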
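Compounds were incubated with enzyme (final 15 nM) for 15 min at room temperature before substrate addition started the reaction. Fluorescence at 525 nm excitation, 598 nm emission was recorded immediately and after 30 minutes.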
PLK1 PBD block: blocks phosphopeptide binding to human PLK1 polo-box domain; Potency, µM, for inactives: max response, negative = inhibition, actives largely listed as inhibitors; P53350; AID 720504; Plk1 PBD binding of FITC phosphopeptide, fluorescence polarization; 360,000 compounds, 2.8% hits; further: potency means the concentration at half of the fitted maximal effect; series mostly up to about 57 µM; nearly all actives have a fitted effect of over 65% in size
MmCpn inh: M. maripaludis TRiC chaperonin inhibition | AID 504842 | purified Mm-Cpn ATPase, ADP Transcreener TR-FRET | 330,000 compounds, 0.031% hits | Potency, µM (titrated, usually from 76.9 µM), inactives show top-dose activity, negative = inhibition, most hits filed as inhibitors; further: potency means the concentration at half of the fitted maximal effect; nearly all actives have a fitted effect of over 80% in size
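25 nM Mm-CPN + cpd, 10 min 37°C; + 10 uM ATP, 30 min 37°C; buffer 30 mM Tris pH 7.4, 100 mM KCl, 5 mM MgCl2, 1 mM DTT; Transcreener ADP HTRF detection 30 min RT.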
The depositor's hits bear a star; ? = inconclusive; . = no result shown; [ ] = another dose, or the depositor's remark. Compounds with a hit are over-represented: about 10% of the library has one in this group of screens. Unless noted, the call rests on the fitted dose curve; in most records, active means well fitted curve in the direction sought with a large enough effect; inconclusive means small, poorly fitted or top-dose-only effect, or another doubt; inactive means no such curve, though single readings can be large; an effect the other way counts as inactive or inconclusive. Unless noted, on the % scale 0 is the no-effect control and ±100 the full control effect.

SMILES | CCT modulator | VDR inh | G9a inh | Sfp PPTase inh | PLK1 PBD block | MmCpn inh
O=C1[C@@H]2[C@H]3C(=CC[C@@H]2C(=O)N1Cc1ccccc1)C1(OCCCO1)[C@H]1O[C@@H]1[C@H]3O | . | . | . | -8% | . | .
CCCCn1c(N)c(N(CC)C(=O)c2ccc(C#N)cc2)c(=O)[nH]c1=O | 2 | 3% | 50µM* | -3% | -5% | 2%
CC(=O)c1c(C)oc2c1cc(O)c1ccccc12 | 1 | 17% | 11% | 0% | -3% | 1%
CCCN(CCC)C(=O)Cn1c(=O)n(-c2ccccc2)c(=O)c2c3c(sc21)CCCC3 | . | 8% | -4%[59 µM] | . | . | .
COc1ccc(CN2CCc3c([nH]c4ccccc34)C2)c(OC)c1C | -1 | -9% | 32µM* | -24% | -9% | -1%
C=CCn1c(SCCN2C(=O)c3ccccc3C2=O)nc2scc(-c3ccccc3)c2c1=O | -5 | -8% | -9% | -12% | 5% | ?
c1ccc(N(c2ccccc2)c2nc(N3CCCC3)nc(-n3ccnc3)n2)cc1 | 2 | -1% | ? | 45µM* | 0% | -2%
COc1ccc(CN2CCc3nc(SCC(=O)Nc4cc(C)cc(C)c4)[nH]c(=O)c3C2)cc1 | . | 6% | ? | . | . | .
Cc1ccc(-c2csc(N3CCN(c4cc5c(cc4Cl)nc(-c4ccncc4)n5CCN4CCCCC4)CC3)n2)cc1 | -1 | -25% | 22µM* | 56µM* | ? | -11%
O=C(CN1CCCCCC1)Nc1ccc(F)c(F)c1 | -3 | -7% | 32µM* | -7% | -1% | -3%
CC(C)CCNC(=O)c1onc(CSc2ccccn2)c1C(=O)NCCC(C)C | -1 | ? | . | . | 27µM* | .
CC(=O)OCC1OC(n2cnc3c(Cl)nc(Cl)nc32)C(OC(C)=O)C1OC(C)=O (stereo not given) | . | 2% | . | 10% | . | .
Cc1ncc(CO)c(/C=N/NC(=S)Nc2cccc(Cl)c2)c1O | -8 | 79µM* | ? | 50µM* | 21µM* | 0%
O=C(Cc1ccc(F)cc1)Nc1nnc2n1CCS2 | . | 7% | 10µM* | . | . | .
Cc1ccc(N2CCN(/N=C/C(Cl)=C/c3ccccc3)CC2)cc1 | 1 | -11% | 1% | 11% | -8% | 1%
O=C(Nc1ccc2oc(-c3cccc4c(Br)cccc34)nc2c1)c1ccc(Br)cc1 | . | -9% | -32%[59 µM] | . | . | .
O=C(O)C1CCCCC1C(=O)Nc1nc(-c2ccc(Cl)s2)cs1 (stereo not given) | 1 | -1% | 45µM* | 22µM* | ? | 0%
N#CC1=C(N)Oc2c(oc(CO)cc2=O)C1c1ccsc1 (stereo not given) | 0 | -12% | 32µM* | 50µM* | -27% | -1%
O=C(COCc1cc(-c2ccc3c(c2)OCO3)on1)NCc1ccccc1Cl | . | -9% | -1%[59 µM] | . | . | .
CN1CCN(CCCN2c3ccccc3Sc3ccc(S(=O)(=O)N(C)C)cc32)CC1 | -1 | -2% | 10µM* | 15% | -2% | -4%
O=C(NCc1ccccc1Cl)c1ccc2c(=O)n(CCCN3CCCC3=O)c(=S)[nH]c2c1 | -1 | -8% | -11%[59 µM] | 15% | -10% | -1%
Cc1ccc(Cl)cc1NS(=O)(=O)c1ccc(N2CCCCS2(=O)=O)cc1 | . | 9% | 25%[59 µM] | . | . | .
CC(OCC(O)CNCC1COc2ccccc2O1)c1ccc(Cl)cc1 (stereo not given) | 3 | -25% | 10µM* | -14% | 4% | 1%
COc1ccc(N2CCN(C(=O)c3cc4c(=O)n(Cc5cccnc5)ccc4nc3C)CC2)cc1 | . | 2% | -3%[59 µM] | . | . | .
CC(C)Nc1nnc(SCc2cc(=O)n3ccsc3n2)s1 | -1 | 4% | -3% | 56µM* | -14% | -3%
SMILES | CCT modulator | VDR inh | G9a inh | Sfp PPTase inh | PLK1 PBD block | MmCpn inh
C=CCNC(=S)N/N=C(\C)c1cccc(NC(C)=O)c1 | 2 | 3% | 51% | 50µM* | -9% | -3%
CC1=C(C(=O)Nc2ccccc2)C(c2ccc(O)cc2)n2nc(-c3ccc(Cl)cc3)nc2N1 (stereo not given) | . | -25% | 16%[59 µM] | . | . | .
CCOc1ccc(C(=O)Nc2cccc(OCc3cc(=O)n4cc(C)sc4n3)c2)cc1 | . | -11% | -10%[59 µM] | . | . | .
CCN(CC)S(=O)(=O)c1ccc2c(c1)N(CC(=O)Nc1cccc(C#N)c1)C(=O)CO2 | . | -23% | -10%[59 µM] | . | . | .
CC(C)n1c(=O)[nH]c2ccccc21 | -1 | 8% | 8% | 6% | -6% | -1%
CCCCc1nc2c(c3c1C[C@H](C)OC3)CN(C(=O)C1CCCCC1)CC2 | . | . | . | 20% | . | .
CCOc1cc(C2CC(=O)Nc3c2c(=O)nc(SCc2cccc(Cl)c2)n3C)ccc1O (stereo not given) | . | 20% | -5%[59 µM] | . | . | .
Cc1nc2c(cc(Oc3ccc(S(=O)(=O)N4CCOCC4)cn3)c3ccsc32)s1 | 1 | -6% | 71µM* | ? | -1% | ?
CCOC(=O)c1oc2ccc(CNC3CCCCC3)c(Cl)c2c1C | -2 | 2% | 10µM* | 0% | -5% | 0%
Cc1cc(C=C2C(=O)c3ccccc3C2=O)c(C)n1-c1ccccc1 | -3 | 20% | -11% | -5% | ? | -1%
Cc1ccc(NC(=O)CN2C(=O)COc3ccc(S(=O)(=O)N4CCCCCC4)cc32)cc1C | . | 6% | -4%[59 µM] | . | . | .
CCOC(=O)c1c(C)c(-c2ccccc2)n(CC(=O)Nc2ccc(OCC)cc2)c1C | . | -2% | -2%[59 µM] | . | . | .
COc1ccc(C(=O)c2ccccc2C(=O)c2ccccc2)cc1 | -3 | -9% | . | . | 4% | .
CCC(C(=O)N1CCN(c2cc(Cl)ccc2C)CC1)n1nc(C)c2sc3ccccc3c2c1=O (stereo not given) | . | 18% | -34%[59 µM] | . | . | .
COc1cc(/C=C/C(=O)c2ccc(C)c([N+](=O)[O-])c2)cc(OC)c1O | 0 | ? | 45µM* | -1% | -17% | -2%
CC(=O)c1ccc(NC(=O)CCc2c(C)nc3c(c(C)nn3-c3ccc(C)cc3)c2C)cc1 | . | 4% | -29%[59 µM] | . | . | .
CCOc1ccc(/C=C/c2nc(C#N)c(N3CCN(c4ccccc4)CC3)o2)cc1 | . | -1% | ? | . | . | .
Cc1ccccc1C(=O)NC(=S)Nc1ccc(N2CCOCC2)cc1 | 0 | 24% | 45µM* | -13% | ? | -1%
O=C(NCCN1CCCC1)c1ccc(Cn2c(=S)[nH]c3ccc(Br)cc3c2=O)cc1 | -2 | -14% | 50µM* | -1% | -23% | -9%
CC1CC(C)(C)Nc2ccc(OC(=O)c3ccco3)cc21 (stereo not given) | -1 | 9% | 45µM* | -13% | -3% | -1%
CCc1nn(Cc2c(C)cc(C)cc2C)c(=O)c2cc3cc(C)ccc3n12 | . | 7% | 4%[59 µM] | . | . | .
COc1ccc(C(=O)COC(=O)C2CCC(=O)N2)cc1 (stereo not given) | -3 | 7% | 1% | 19% | -4% | 1%
O=S(=O)(c1ccc(Br)s1)N1CCN(c2ccc(F)cc2)CC1 | 1 | -13% | 40µM* | 50µM* | -5% | -3%
COc1cc(NS(=O)(=O)c2cc3c(cc2C)n(C)c(=O)c(=O)n3C)cc(OC)c1 | . | 1% | 0%[59 µM] | . | . | .
O=C(CSc1cn[nH]n1)Nc1ccccc1C(=O)O | 1 | -7% | 7.9µM* | -4% | ? | -1%

Source: PubChem
